Results: PubChem BioAssay (EPA / NIEHS)
The source made the active and inactive calls. Rule for the calls: active = hit-call score of the fitted dose curve at least 0.9, where 1 is the maximum; inactive = score below 0.9.

Assays:
Details in all cases: mRNA level, 48 h; actives raise or lower the signal
[1] = read-out: Cytochrome P450 7A1 (Homo sapiens) (UniProt P22680); assay: LTEA_HepaRG_CYP7A1: Life Technologies and Expression Analysis (LTEA) Assay for Cytochrome P450 7A1 (CYP7A1) using HepaRG (AID 2283496)
Summary of the method: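 HepaRG cells plated 48 h, then switched to serum-free induction medium and exposed in duplicate for 48 h to 8-point half-log series from 100 uM in 0.5% DMSO. CYP7A1 mRNA by qRT-PCR (TaqMan), normalized to ACTB/GAPDH/POLR2A; bidirectional fit versus DMSO.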

[2] = read-out: Glutathione S-Transferase (GSTA2), GSTA2 (gene 2939); assay: LTEA_HepaRG_GSTA2: Life Technologies and Expression Analysis (LTEA) Assay for Glutathione S-Transferase (GSTA2) using HepaRG (AID 2283497)
Summary of the method: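 HepaRG, 48 h dosing, 8-pt half-log CRC from 100 uM, 0.5% DMSO vehicle, n=2; RNA → Fluidigm TaqMan qRT-PCR; GSTA2 vs ACTB/GAPDH/POLR2A; gain/loss fit vs DMSO.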

[3] = read-out: Glutamate-cysteine ligase catalytic (GCLC), GCLC (gene 2729); assay: LTEA_HepaRG_GCLC: Life Technologies and Expression Analysis (LTEA) Assay for Glutamate-cysteine ligase catalytic (GCLC) using HepaRG (AID 2283498)
Summary of the method: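 Read-out is GCLC transcript level by Fluidigm-based TaqMan qRT-PCR, normalized to three housekeeping genes and fitted in both directions relative to 0.5% DMSO. Human HepaRG cells received chemicals for 48 h, up to 100 uM.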

[4] = read-out: growth arrest and DNA damage 45 (GADD45G), GADD45G (gene 10912); assay: LTEA_HepaRG_GADD45G: Life Technologies and Expression Analysis (LTEA) Assay for growth arrest and DNA damage 45 (GADD45G) using HepaRG (AID 2283499)
Summary of the method: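 Human hepatic HepaRG line treated 48 h with chemicals (eight concentrations, half-log steps from 100 uM); transcript induction or repression of GADD45G scored by qRT-PCR versus DMSO vehicle.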

[5] = read-out: Glutamate-cysteine ligase regulatory (GCLM), GCLM (gene 2730); assay: LTEA_HepaRG_GCLM: Life Technologies and Expression Analysis (LTEA) Assay for Glutamate-cysteine ligase regulatory (GCLM) using HepaRG (AID 2283500)
Summary of the method: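 Cells were plated, cultured 48 h, switched to serum-free induction medium, then dosed in duplicate for 48 h at eight half-log concentrations up to 100 uM. RNA was then profiled by qRT-PCR; gain or loss versus DMSO was fitted.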

[6] = read-out: Glutathione S-transferase M3 (GSTM3), GSTM3 (gene 2947); assay: LTEA_HepaRG_GSTM3: Life Technologies and Expression Analysis (LTEA) Assay for Glutathione S-transferase M3 (GSTM3) using HepaRG (AID 2283501)
Summary of the method: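 Changes in GSTM3 expression, an oxidative-stress marker, were scored by bidirectional curve fitting against 0.5% DMSO vehicle. Human HepaRG cultures received chemicals for 48 h in duplicate, highest concentration 100 uM with half-log dilutions.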

[7] = read-out: Heat shock 70 kDa protein 1 (HSPA1A), gene 3303; assay: LTEA_HepaRG_HSPA1A: Life Technologies and Expression Analysis (LTEA) Assay for Heat shock 70 kDa protein 1 (HSPA1A) using HepaRG (AID 2283502)
Summary of the method: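 Readout is HSPA1A transcript level by microfluidic qRT-PCR, normalized to three housekeeping genes and analysed for gain or loss of signal relative to 0.5% DMSO. Human HepaRG cultures received test chemicals for 48 h at up to 100 uM.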

[8] = read-out: 3-Hydroxy-3-Methylglutaryl-CoA Synthase 2 (HMGCS2), HMGCS2 (gene 3158); assay: LTEA_HepaRG_HMGCS2: Life Technologies and Expression Analysis (LTEA) Assay for 3-Hydroxy-3-Methylglutaryl-CoA Synthase 2 (HMGCS2) using HepaRG (AID 2283504)
Summary of the method: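 Expression of HMGCS2 in human HepaRG liver cells is measured by qRT-PCR 48 h after dosing (highest 100 uM, half-log series, 0.5% DMSO). Values come from bidirectional concentration-response fitting with DMSO as baseline.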

HGF (gene 3082) = assay: LTEA_HepaRG_HGF: Life Technologies and Expression Analysis (LTEA) Assay for Hepatocyte Growth Facto (HGF) using HepaRG (AID 2283505)
Summary of the method: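 Gain or loss of HGF mRNA in human HepaRG liver cells after 48 h chemical exposure; eight concentrations up to 100 uM with 0.5% DMSO vehicle, quantified by TaqMan qRT-PCR.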

[9] = read-out: Insulin Like Growth Factor 1 (IGF1), IGF1 (gene 3479); assay: LTEA_HepaRG_IGF1: Life Technologies and Expression Analysis (LTEA) Assay for Insulin Like Growth Factor 1 (IGF1) using HepaRG (AID 2283506)
Summary of the method: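 HepaRG, plated 48 h, then switched to serum-free induction media; test chemical 8-pt half-log from 100 uM (0.5% DMSO), duplicate, 48 h. Lysis in RLT, TaqMan qRT-PCR, norm. ACTB/GAPDH/POLR2A. Bidirectional fit vs DMSO.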

[10] = read-out: Intercellular Adhesion Molecule 1 (ICAM1), ICAM1 (gene 3383); assay: LTEA_HepaRG_ICAM1: Life Technologies and Expression Analysis (LTEA) Assay for Intercellular Adhesion Molecule 1 (ICAM1) using HepaRG (AID 2283507)
Summary of the method: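 Gain or loss of transcript in HepaRG hepatic cells is quantified by qRT-PCR after 48 h chemical exposure (up to 100 uM, half-log steps), with DMSO as baseline.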

[11] = read-out: Interleukin 6 (IL6), IL6 (gene 3569); assay: LTEA_HepaRG_IL6: Life Technologies and Expression Analysis (LTEA) Assay for Interleukin 6 (IL6) using HepaRG (AID 2283509)
Summary of the method: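 HepaRG, ~100,000 cells/well, 48 h pre-culture; serum-free induction medium; cmpd 8-pt half-log from 100 uM, 0.5% DMSO, duplicate, 48 h. Lysis in RLT, TaqMan qRT-PCR; gain or loss vs DMSO.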

[12] = read-out: Interleukin 6 Receptor (IL6R), IL6R (gene 3570); assay: LTEA_HepaRG_IL6R: Life Technologies and Expression Analysis (LTEA) Assay for Interleukin 6 Receptor (IL6R) using HepaRG (AID 2283510);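 for AC50: differentiated human HepaRG liver cells in serum-free induction medium; TaqMan qRT-PCR signal normalized to ACTB GAPDH and POLR2A housekeeping genes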
Summary of the method: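 Readout is IL6R transcript level by TaqMan qRT-PCR, normalized to three housekeeping genes and fitted bidirectionally against 0.5% DMSO controls. Human HepaRG cells received chemicals for 48 h in serum-free induction medium, highest concentration 100 uM.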

[13] = read-out: Potassium channel subfamily K member 1 (KCNK1), KCNK1 (gene 3775); assay: LTEA_HepaRG_KCNK1: Life Technologies and Expression Analysis (LTEA) Assay for Potassium channel subfamily K member 1 (KCNK1) using HepaRG (AID 2283511)
Summary of the method: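 Gain or loss of KCNK1 mRNA is the read-out, quantified by qRT-PCR against three housekeeping genes after 48 h chemical treatment of human HepaRG liver cells. Concentrations ran from 100 uM downward in half-log steps, vehicle 0.5% DMSO.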

[14] = read-out: Keratin 19 (KRT19), KRT19 (gene 3880); assay: LTEA_HepaRG_KRT19: Life Technologies and Expression Analysis (LTEA) Assay for Keratin 19 (KRT19) using HepaRG (AID 2283512)
Summary of the method: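 Gene-expression endpoint in the human liver line HepaRG after 48 h exposure to up to 100 uM test chemical with 0.5% DMSO vehicle; KRT19 mRNA by qRT-PCR, analyzed bidirectionally versus DMSO.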

[15] = read-out: Lipase C (LIPC), LIPC (gene 3990); assay: LTEA_HepaRG_LIPC: Life Technologies and Expression Analysis (LTEA) Assay for Lipase C (LIPC) using HepaRG (AID 2283514)
Summary of the method: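 Read-out is LIPC transcript level by TaqMan qRT-PCR, normalized to three housekeeping genes, after 48 h chemical treatment of human HepaRG liver cells. Curves span eight concentrations topping at 100 uM; activity in either direction scored relative to 0.5% DMSO.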

[16] = read-out: Lipoprotein lipase (LPL), LPL (gene 4023); assay: LTEA_HepaRG_LPL: Life Technologies and Expression Analysis (LTEA) Assay for Lipoprotein lipase (LPL) using HepaRG (AID 2283515)
Summary of the method: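 Read-out is LPL transcript level by qRT-PCR, normalized to three housekeeping genes and fitted bidirectionally against the DMSO control. Human HepaRG cells received chemicals for 48 h at up to 100 uM.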

[17] = read-out: Hypoxia-inducible factor 1-alpha (Homo sapiens) (UniProt Q16665); assay: LTEA_HepaRG_HIF1A: Life Technologies and Expression Analysis (LTEA) Assay for Hypoxia-inducible factor 1 (HIF1A) Trancription factor using HepaRG (AID 2283503)
Summary of the method: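 Differentiated HepaRG cells in serum-free induction medium exposed 48 h, in duplicate, to 8-point half-log series from 100 uM in 0.5% DMSO. HIF1A mRNA measured by TaqMan qRT-PCR, normalized to ACTB/GAPDH/POLR2A, fitted bidirectionally versus DMSO.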

[18] = read-out: Insulin-like growth factor-binding protein 1 (IGFBP1), IGFBP1 (gene 3484); assay: LTEA_HepaRG_IGFBP1: Life Technologies and Expression Analysis (LTEA) Assay for Insulin-like growth factor-binding protein 1 (IGFBP1) using HepaRG (AID 2283508)
Summary of the method: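 mRNA induction or loss was quantified by qRT-PCR after 48 h chemical exposure of human HepaRG cells, with 0.5% DMSO as vehicle and baseline. Concentration-response over eight points up to 100 uM.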

[19] = read-out: JUN Transcription Factor, JUN (gene 3725); assay: LTEA_HepaRG_JUN: Life Technologies and Expression Analysis (LTEA) Assay for JUN Transcription Factor using HepaRG (AID 2283513)
Summary of the method: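 Cells plated 48 h, medium switched to serum-free induction medium, then dosed 48 h (100 uM top, half-log dilutions, 0.5% DMSO). RNA isolated; JUN measured by qRT-PCR against three housekeeping genes; gain or loss fitted relative to DMSO.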

Hypoxia-inducible factor 1-alpha (Homo sapiens), sequence (Q16665 whole entry, looked up): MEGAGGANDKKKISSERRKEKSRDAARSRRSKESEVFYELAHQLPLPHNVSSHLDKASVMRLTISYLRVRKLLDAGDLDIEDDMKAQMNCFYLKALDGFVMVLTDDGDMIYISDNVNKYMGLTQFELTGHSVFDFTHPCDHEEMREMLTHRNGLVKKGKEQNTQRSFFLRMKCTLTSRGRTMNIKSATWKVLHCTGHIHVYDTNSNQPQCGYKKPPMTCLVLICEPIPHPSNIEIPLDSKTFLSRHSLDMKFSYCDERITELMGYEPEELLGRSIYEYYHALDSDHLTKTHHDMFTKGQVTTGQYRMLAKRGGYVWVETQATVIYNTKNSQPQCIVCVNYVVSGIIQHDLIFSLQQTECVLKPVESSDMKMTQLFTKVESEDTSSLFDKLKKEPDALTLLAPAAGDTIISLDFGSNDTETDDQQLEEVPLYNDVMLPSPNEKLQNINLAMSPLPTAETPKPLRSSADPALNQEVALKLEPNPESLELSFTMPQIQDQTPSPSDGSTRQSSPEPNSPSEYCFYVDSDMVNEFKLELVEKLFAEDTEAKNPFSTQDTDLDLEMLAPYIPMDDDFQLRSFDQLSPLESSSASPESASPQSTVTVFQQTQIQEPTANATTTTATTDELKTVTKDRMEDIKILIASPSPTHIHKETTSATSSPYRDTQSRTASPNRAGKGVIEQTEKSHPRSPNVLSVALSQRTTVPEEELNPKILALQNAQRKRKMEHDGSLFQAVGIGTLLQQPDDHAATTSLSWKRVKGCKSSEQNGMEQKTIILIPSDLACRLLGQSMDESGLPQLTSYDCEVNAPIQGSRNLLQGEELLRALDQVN

O=P(OCCCl)(OCCCl)OCCCl
outcome [1]: inactive
outcome [2]: inactive
outcome [3]: inactive
outcome [4]: inactive
outcome [5]: inactive
outcome [6]: inactive
AC50 [7]: 9.92 µM (active)
outcome [8]: inactive
outcome (HGF (gene 3082)): inactive
outcome [9]: inactive
outcome [10]: inactive
outcome [11]: inactive
outcome [12]: inactive
outcome [13]: inactive
outcome [14]: inactive
outcome [15]: inactive
outcome [16]: inactive

C=CCc1ccc2c(c1)OCO2
outcome [1]: inactive
outcome [2]: inactive
outcome [3]: inactive
outcome [4]: inactive
outcome [5]: inactive
outcome [6]: inactive
outcome [17]: inactive
outcome [8]: inactive
outcome (HGF (gene 3082)): inactive
outcome [9]: inactive
outcome [10]: inactive
outcome [18]: inactive
outcome [11]: inactive
outcome [12]: inactive
outcome [13]: inactive
outcome [14]: inactive
outcome [19]: inactive
outcome [15]: inactive
outcome [16]: inactive

Cc1cc(N=Nc2ccccc2C)ccc1N
AC50 [1]: 12.8 µM (active)
AC50 [2]: 5.01 µM (active)
AC50 [3]: 1.67 µM (active)
AC50 [4]: 4.14 µM (active)
AC50 [5]: 50 µM (active)
AC50 [6]: 1.48 µM (active)
AC50 [17]: 7.09 µM (active)
AC50 [8]: 12.8 µM (active)
outcome (HGF (gene 3082)): inactive
AC50 [9]: 4.25 µM (active)
outcome [10]: inactive
outcome [11]: inactive
AC50 [12]: 2.45 µM (active)
outcome [13]: inactive
AC50 [14]: 17.2 µM (active)
outcome [19]: inactive
AC50 [15]: 3.22 µM (active)
AC50 [16]: 4.4 µM (active)

CN(C)c1ccc(C(=O)c2ccc(N(C)C)cc2)cc1
outcome [1]: inactive
outcome [2]: inactive
outcome [3]: inactive
outcome [4]: inactive
outcome [5]: inactive
outcome [6]: inactive
outcome [17]: inactive
outcome [8]: inactive
outcome (HGF (gene 3082)): inactive
outcome [9]: inactive
outcome [10]: inactive
outcome [18]: inactive
outcome [11]: inactive
outcome [12]: inactive
outcome [13]: inactive
AC50 [14]: 13.5 µM (active)
AC50 [15]: 33 µM (active)
outcome [16]: inactive

Nc1ccc(N=Nc2ccccc2)cc1
AC50 [1]: 16.4 µM (active)
AC50 [2]: 15.1 µM (active)
AC50 [3]: 7.79 µM (active)
AC50 [4]: 15.6 µM (active)
outcome [5]: inactive
AC50 [6]: 13.2 µM (active)
AC50 [7]: 34 µM (active)
AC50 [8]: 24.6 µM (active)
outcome (HGF (gene 3082)): inactive
AC50 [9]: 12.8 µM (active)
AC50 [10]: 30.9 µM (active)
outcome [11]: inactive
AC50 [12]: 13 µM (active)
outcome [13]: inactive
AC50 [14]: 50 µM (active)
outcome [19]: inactive
AC50 [15]: 12.8 µM (active)
AC50 [16]: 22.3 µM (active)

C1=Cc2cccc3cccc1c23
outcome [1]: inactive
outcome [2]: inactive
outcome [3]: inactive
outcome [4]: inactive
outcome [5]: inactive
outcome [6]: inactive
outcome [8]: inactive
outcome (HGF (gene 3082)): inactive
outcome [9]: inactive
outcome [10]: inactive
outcome [11]: inactive
outcome [12]: inactive
outcome [13]: inactive
outcome [14]: inactive
outcome [19]: inactive
outcome [15]: inactive
outcome [16]: inactive

O=Cc1ccco1
outcome [1]: inactive
outcome [2]: inactive
outcome [3]: inactive
outcome [4]: inactive
outcome [5]: inactive
outcome [6]: inactive
outcome [8]: inactive
outcome (HGF (gene 3082)): inactive
outcome [9]: inactive
outcome [10]: inactive
outcome [18]: inactive
outcome [11]: inactive
outcome [12]: inactive
outcome [13]: inactive
outcome [14]: inactive
outcome [15]: inactive
outcome [16]: inactive

CCNS(=O)(=O)C(F)(F)C(F)(F)C(F)(F)C(F)(F)C(F)(F)C(F)(F)C(F)(F)C(F)(F)F
AC50 [1]: 48.2 µM (active)
AC50 [2]: 48.2 µM (active)
outcome [3]: inactive
AC50 [4]: 36.6 µM (active)
outcome [5]: inactive
outcome [6]: inactive
outcome [8]: inactive
outcome (HGF (gene 3082)): inactive
AC50 [9]: 48.2 µM (active)
outcome [10]: inactive
outcome [11]: inactive
outcome [12]: inactive
outcome [13]: inactive
AC50 [14]: 48.2 µM (active)
outcome [15]: inactive
outcome [16]: inactive
